These results are taken from PubChem BioAssay (Tox21).

A number with no mark means an inactive call. Records with an inconclusive call do not appear. Active and inactive are the calls of the source. Unless noted, calls follow the shape of the dose curve; as a rule, active = well fitted curve in the direction sought with a large enough effect in the repeat runs; inconclusive = weak or mixed curves; inactive = no such curve, though single readings can be large; an effect the other way counts as inactive or inconclusive.

Test [1] deals with Progesterone receptor (Homo sapiens) (UniProt P06401). Put plainly: qHTS assay to identify small molecule agonists of the progesterone receptor (PR) signaling pathway (AID 1346784; calls by dose curve; also: nearly all actives have a fitted effect of over 30% in size). The gist of the method: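 Reporter assay, GripTite PR-UAS-bla HEK 293T cells: 16 hr exposure to DMSO-dissolved compounds at 37C, 5% CO2, in steroid-depleted (2% charcoal-stripped FBS) medium; beta-lactamase measured by FRET fluorescence.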
Sequence of Progesterone receptor (Homo sapiens) (P06401 whole entry, looked up): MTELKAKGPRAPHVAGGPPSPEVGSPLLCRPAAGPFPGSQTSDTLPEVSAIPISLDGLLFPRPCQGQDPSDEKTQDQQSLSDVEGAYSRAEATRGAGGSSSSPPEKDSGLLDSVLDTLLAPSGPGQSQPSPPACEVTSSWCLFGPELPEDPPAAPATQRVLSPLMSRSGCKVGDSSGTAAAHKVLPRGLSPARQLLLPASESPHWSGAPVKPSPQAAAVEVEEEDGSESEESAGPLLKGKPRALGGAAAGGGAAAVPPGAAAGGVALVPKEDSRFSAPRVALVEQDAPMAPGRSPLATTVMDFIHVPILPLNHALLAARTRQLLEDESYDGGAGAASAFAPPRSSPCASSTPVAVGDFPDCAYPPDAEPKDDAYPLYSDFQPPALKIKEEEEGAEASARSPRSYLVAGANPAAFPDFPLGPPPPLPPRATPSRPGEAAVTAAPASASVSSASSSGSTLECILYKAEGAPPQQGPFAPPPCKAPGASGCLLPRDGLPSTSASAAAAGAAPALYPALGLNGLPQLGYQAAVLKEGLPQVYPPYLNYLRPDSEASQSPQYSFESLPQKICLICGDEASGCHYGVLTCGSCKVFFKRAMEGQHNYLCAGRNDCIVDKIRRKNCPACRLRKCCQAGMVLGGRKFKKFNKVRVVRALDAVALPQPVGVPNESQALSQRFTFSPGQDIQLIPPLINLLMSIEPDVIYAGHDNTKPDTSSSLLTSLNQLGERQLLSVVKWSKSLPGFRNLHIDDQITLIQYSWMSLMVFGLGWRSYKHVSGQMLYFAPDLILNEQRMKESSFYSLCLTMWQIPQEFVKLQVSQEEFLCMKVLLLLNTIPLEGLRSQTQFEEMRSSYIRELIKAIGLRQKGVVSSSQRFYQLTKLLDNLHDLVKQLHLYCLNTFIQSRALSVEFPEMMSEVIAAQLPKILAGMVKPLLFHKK

Test [2] has the same target. Put plainly: qHTS assay to identify small molecule antagonists of the progesterone receptor (PR) signaling pathway (AID 1346795; active = well fitted inhibition curve with a large enough effect in the signal ratio in the repeat runs, not every such curve was filed as active; the % refers to the signal ratio). The gist of the method: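 Stimulus R5020 at 1 nM final; cells HEK293T PR-UAS-bla; medium with 2% charcoal-stripped FBS; compound exposure 16 hr at 37C, 5% CO2; detection by FRET beta-lactamase substrate, 2 hr, room temperature.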
On the technique in general: In qHTS, concentration-response curves come from the screen itself.

The nature of test [3]: qHTS assay to identify small molecule antagonists of the progesterone receptor (PR) signaling pathway - cell viability counter screen (AID 1346798). Also: nearly all actives have a fitted effect of over 50% in size. Also: potency is read from the fitted curve at half-maximal effect. As to activity change, negative = cytotoxicity: series mostly up to about 92 µM. Put shortly: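 In the same plates used for the beta-lactamase readout, cell viability of compound- and R5020-treated PR-UAS-bla HEK293T cells (16 hr, 37C) was assessed by CellTiter-Glo luminescence.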
Test [4] can be described thus: qHTS assay to identify small molecule agonists of the progesterone receptor (PR) signaling pathway - cell viability counter screen (AID 1346799; calls by dose curve; also: nearly all actives have a fitted effect of over 45% in size). Put shortly: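 Multiplexed viability read: CellTiter-Glo luminescence, 30 min RT, following LiveBLAzer FRET measurement on PR-UAS-bla HEK293T cells exposed to compounds 16 hr.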
Test [5] can be described thus: qHTS assay to identify small molecule antagonists of the TGF-beta/Smad signaling pathway - cell viability counter screen (AID 1346824). Also: nearly all actives have a fitted effect of over 50% in size. The gist of the method: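 SBE-bla HEK 293T cells were plated overnight at 37 C, then given compounds in DMSO plus TGF-beta1 (added as 0.25 ng/mL solution) for 5 hr. After the bla read, CellTiter-Glo was added to the same wells and luminescence read after 30 min at room temperature.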

A short description of test [6]: qHTS assay to identify small molecule agonists of the TGF-beta/Smad signaling pathway - cell viability counter screen (AID 1346829). Also: top concentration of the series differs between compounds; nearly all actives have a fitted effect of over 45% in size. The gist of the method:
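Here the cytotoxicity of library compounds is measured in SBE-bla HEK 293T cells treated for 5 hr, using CellTiter-Glo added to wells already read for the beta-lactamase reporter.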

Test [7] can be described thus: qHTS assay to identify small molecule agonists of the TGF-beta/Smad signaling pathway (AID 1346859; active = well fitted activation curve with a large enough effect in the signal ratio in the repeat runs, not every such curve was filed as active; the % refers to the signal ratio; also: series mostly up to about 77 µM). Put shortly: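 Screening used HEK 293T SBE-bla cells at 4,000/well. Test agents: 5 hr, 37 C. Detection: FRET substrate, 2 hr RT, then excitation 405 nm with emissions at 460 and 530 nm.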
Test [8] can be described thus: Human pregnane X receptor (PXR) small molecule agonists, qHTS cell viability counter screen (AID 1346977). Also: nearly all actives have a fitted effect of over 50% in size. The gist of the method:
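In each well, the PXR reporter HepG2 line was checked for viability: CellTiter-Fluor reagent added 23hr post-dosing, fluorescence read after 1hr incubation at 37C.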

Test [9] can be described thus: Caspase-3/7 induction in HepG2 cells by small molecules, qHTS assay (AID 1346978). Also: nearly all actives have a fitted effect of over 15% in size. Put shortly:
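Wild-type HepG2 cells (2,000/well) were settled 5 h at 37 C, 5% CO2, then exposed to compounds in DMSO for 17 h. Caspase-3/7 activity was read by luminescence 30 min after adding Caspase-Glo 3/7 reagent at room temperature.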

Test [10] is described as follows: Caspase-3/7 induction in CHO-K1 cells by small molecules, qHTS cell viability counter screen (AID 1346979). Also: nearly all actives have a fitted effect of over 35% in size. The gist of the method: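 Following a 5hr settling period, CHO-K1 cells at 1,500 per well received DMSO-dissolved compounds. Cell viability was quantified 16hr later by CellTiter-Fluor fluorescence, measured after 1hr with reagent at 37C.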
The nature of test [11]: Caspase-3/7 induction in CHO-K1 cells by small molecules, qHTS assay (AID 1346980). Also: nearly all actives have a fitted effect of over 15% in size. The gist of the method:
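Wild-type cells were seeded at 1,500 per well and settled 5 hr at 37 C, 5% CO2, then exposed to DMSO-dissolved compounds for 17 hr. Caspase-Glo 3/7 reagent was added, and luminescence was read after 30min at room temperature.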

The nature of test [12]: Caspase-3/7 induction in HepG2 cells by small molecules, qHTS cell viability counter screen (AID 1346981). Also: series mostly up to about 92 µM; nearly all actives have a fitted effect of over 30% in size. The gist of the method:
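HepG2, WT, 2,000 cells/well; 5 hr pre-incubation 37 C/5% CO2; compound pin-transferred from DMSO; 16 hr exposure; CellTiter-Fluor, 1 hr; fluorescence read.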

Test [13] deals with Nuclear receptor subfamily 1 group I member 2 (Homo sapiens) (UniProt O75469). Put plainly: Human pregnane X receptor (PXR) small molecule agonists, qHTS assay (AID 1346982). Also: nearly all actives have a fitted effect of over 35% in size. The gist of the method:
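Luciferase signal from ONE-Glo (30 min, room temperature) measured activation of hPXR-driven CYP3A4 reporter expression in PXR-Luc HepG2 cells treated with compounds for 24 hr at 37 C.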

In test [14] the target is Cytochrome P450 2D6 (Homo sapiens) (UniProt P10635). Put plainly: Cytochrome P450 Family 2 Subfamily D Member 6 (CYP2D6) small molecule antagonists: luciferase reporter qHTS assay (AID 1671196). Also: series mostly up to about 120 µM; nearly all actives have a fitted effect of over 50% in size. The gist of the method: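 Read-out is luminescence from luciferin formed by CYP2D6 turnover of a proluciferin substrate, recorded as relative luminescence units. Reactions ran 1 h at room temperature after NADPH regeneration solution was added.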
Sequence of Cytochrome P450 2D6 (Homo sapiens) (P10635 whole entry, looked up): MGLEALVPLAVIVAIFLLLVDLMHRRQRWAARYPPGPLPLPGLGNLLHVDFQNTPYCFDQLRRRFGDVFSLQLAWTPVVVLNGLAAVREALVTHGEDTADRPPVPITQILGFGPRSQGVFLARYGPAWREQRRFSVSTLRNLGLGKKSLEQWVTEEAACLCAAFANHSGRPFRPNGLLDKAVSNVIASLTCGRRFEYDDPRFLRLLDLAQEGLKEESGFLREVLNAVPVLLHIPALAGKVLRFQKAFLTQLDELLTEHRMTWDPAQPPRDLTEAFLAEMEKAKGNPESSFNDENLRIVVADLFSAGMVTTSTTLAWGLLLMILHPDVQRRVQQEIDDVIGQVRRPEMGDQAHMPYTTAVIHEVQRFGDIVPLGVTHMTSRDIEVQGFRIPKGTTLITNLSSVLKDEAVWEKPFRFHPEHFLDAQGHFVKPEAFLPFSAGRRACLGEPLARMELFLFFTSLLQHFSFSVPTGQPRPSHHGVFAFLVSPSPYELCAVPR
For orientation: A reporter such as luciferase makes a cellular process visible.

The target in test [15] is Cytochrome P450 2C19 (Homo sapiens) (UniProt P33261). Put plainly: Cytochrome P450 Family 2 Subfamily C Member 19 (CYP2C19) small molecule antagonists: luciferase reporter qHTS assay (AID 1671197). Also: nearly all actives have a fitted effect of over 65% in size. Also: potency is read from the fitted curve at half-maximal effect. As to activity change, negative = inhibition: series mostly up to about 120 µM. The gist of the method: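 Light output is proportional to CYP2C19 activity: proluciferin substrate is converted to luciferin, then detected by a luciferin detection reagent that also stops the 1 h, 37C NADPH-driven reaction. Ketoconazole serves as positive control.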
Sequence of Cytochrome P450 2C19 (Homo sapiens) (P33261 whole entry, looked up): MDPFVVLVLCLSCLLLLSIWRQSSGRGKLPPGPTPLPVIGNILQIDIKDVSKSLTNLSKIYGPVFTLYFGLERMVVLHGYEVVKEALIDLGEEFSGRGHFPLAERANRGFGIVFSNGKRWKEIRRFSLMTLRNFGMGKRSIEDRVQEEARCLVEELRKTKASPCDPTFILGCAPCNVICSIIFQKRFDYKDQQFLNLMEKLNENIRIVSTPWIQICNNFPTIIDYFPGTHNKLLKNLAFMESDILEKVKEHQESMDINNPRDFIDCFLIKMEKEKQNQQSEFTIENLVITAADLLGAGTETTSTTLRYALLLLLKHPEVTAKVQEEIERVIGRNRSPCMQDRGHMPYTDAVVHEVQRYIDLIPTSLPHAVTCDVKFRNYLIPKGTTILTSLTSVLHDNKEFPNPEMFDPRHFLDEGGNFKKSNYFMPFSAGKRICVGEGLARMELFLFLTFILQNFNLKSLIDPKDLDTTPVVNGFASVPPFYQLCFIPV

For test [16], the target named is Nuclear receptor subfamily 1 group I member 2 (Rattus norvegicus) (UniProt Q9R1A7). Put plainly: Rat pregnane X receptor (rPXR) activation by small molecules, qHTS assay (AID 1346983). Also: nearly all actives have a fitted effect of over 20% in size. The settings on record: rPXR luciferase reporter cells, One-Glo luminescence, 24 h; hits give high values. The gist of the method:
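Cell-based rPXR luciferase reporter assay, 2,000 cells per well, rested 5hr at 37 C before compound addition in DMSO, then 24 hr at 37 C. One-Glo reagent was added and luminescence read after 30 min at room temperature.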

Test [17] has as its target Nuclear receptor subfamily 1 group I member 2 (Homo sapiens) (UniProt O75469). Put plainly: CYP3A4 induction through human pregnane X receptor (PXR) by small molecules, qHTS assay (AID 1346984). Also: nearly all actives have a fitted effect of over 40% in size. Put shortly: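 Luminescence readout: luciferase signal after One-Glo (30 min, room temperature), following 3 h at 37C with 3uM final Luciferin-IPA P450 substrate. Cells were DPX-2 (HepG2, PXR/CYP3A4-luc co-transfected) dosed for 24 h.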

The target is the same in test [18]. Put plainly: Human pregnane X receptor (PXR) activation by small molecules, qHTS assay (AID 1346985). Also: nearly all actives have a fitted effect of over 40% in size. Put shortly: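 DPX-2 cells (HepG2 co-transfected with a PXR response element and a CYP3A4-promoter luciferase construct) were seeded at 2,000 per well, rested 5 hr at 37C, then exposed to DMSO-dissolved compounds for 24 hr. Activation was read as luciferase luminescence.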
% is scaled to controls: 0 for no effect and ±100 for the full control effect.

Sequence of Nuclear receptor subfamily 1 group I member 2 (Homo sapiens) (O75469 whole entry, looked up): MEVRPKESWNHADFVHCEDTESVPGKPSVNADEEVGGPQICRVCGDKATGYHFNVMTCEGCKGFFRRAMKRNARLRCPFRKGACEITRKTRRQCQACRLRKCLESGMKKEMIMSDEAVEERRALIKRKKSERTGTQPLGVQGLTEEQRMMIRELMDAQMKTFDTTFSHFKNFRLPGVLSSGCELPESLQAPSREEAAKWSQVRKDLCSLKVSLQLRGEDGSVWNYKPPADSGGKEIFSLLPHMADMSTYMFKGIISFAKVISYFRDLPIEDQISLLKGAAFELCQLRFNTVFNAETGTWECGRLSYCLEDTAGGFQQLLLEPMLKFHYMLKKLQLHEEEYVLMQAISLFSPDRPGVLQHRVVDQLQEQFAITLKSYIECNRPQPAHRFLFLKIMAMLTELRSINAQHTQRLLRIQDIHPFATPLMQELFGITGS
Sequence of Nuclear receptor subfamily 1 group I member 2 (Rattus norvegicus) (Q9R1A7 whole entry, looked up): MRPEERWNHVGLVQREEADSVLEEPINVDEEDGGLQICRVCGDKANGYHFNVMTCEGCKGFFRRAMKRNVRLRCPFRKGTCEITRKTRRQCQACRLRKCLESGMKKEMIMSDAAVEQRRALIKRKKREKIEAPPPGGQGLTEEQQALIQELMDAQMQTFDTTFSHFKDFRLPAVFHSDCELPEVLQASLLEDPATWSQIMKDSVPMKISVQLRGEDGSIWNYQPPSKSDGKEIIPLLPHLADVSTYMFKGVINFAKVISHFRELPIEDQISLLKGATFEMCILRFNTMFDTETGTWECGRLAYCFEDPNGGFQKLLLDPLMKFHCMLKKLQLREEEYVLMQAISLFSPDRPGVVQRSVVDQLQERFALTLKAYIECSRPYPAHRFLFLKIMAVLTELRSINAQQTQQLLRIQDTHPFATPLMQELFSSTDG

Turning to `CCOC(=O)CCC(C)=O`, the Potency entry in [1], in test [2], in [3], in test [4], in test [5] and in test [8] was “inactive” in each case. The Potency result in test [9], in test [10], in test [12], in test [13], in test [14] and in test [15] was “inactive” in each case. The result in test [6], in [7] and in test [11] was inactive.

In the case of `CC(C)(CC(=O)O)C(=O)O`, the Potency result in test [1], in test [2], in test [3], in test [4], in test [5] and in test [8] was “inactive” throughout. Moreover, the Potency result in [9], in test [10], in test [12], in [13] and in [14] was “inactive” throughout. Moreover, the outcome in [6], in [7] and in test [11] was inactive. Also, in [15], the Potency was 70.3 µM (active).

For the compound `COc1ccc2c(c1)CCCC2=O`, the Potency entry in [1], in [2], in [3], in [4], in test [5] and in test [8] was “inactive” in each case. Further, the Potency entry in test [9], in test [10], in [12], in test [13], in [14] and in test [15] was “inactive” each time. Also, the compound was called inactive in test [6] and in test [7].

As for `C[C@](N)(Cc1ccc(O)cc1)C(=O)O`, the activation in [1] was -0.125% [at 8.39 µM]; in [7] it was 2.67% [at 6.97 µM]; in [13], -9.59% [at 8.39 µM]. Moreover, the activity change, negative = inhibition in [2] was 12.2% [at 8.39 µM]; in test [14], -0.539% [at 10.5 µM]; in test [15] it was -21.1% [at 10.5 µM]. In addition, the activity change, negative = cytotoxicity in test [3] is 2.75% [at 8.39 µM]; in test [4] it was 2.57% [at 8.39 µM]; in test [6], 0.568% [at 6.97 µM]; in test [8] it was -1.21% [at 8.39 µM]; in [10], -0.609% [at 8.39 µM]; in test [12], -1.6% [at 8.39 µM]. In addition, the viability change, negative = cytotoxic in test [5] was 15.7% [at 6.97 µM]. Further, the caspase activation in test [9] was -1.17% [at 8.39 µM]. Also, the caspase-3/7 activation in test [11] is 0.841% [at 8.39 µM]. In addition, in test [16], the max activation is 0.627%. Besides, the Potency entry in test [17] and in [18] was “inactive” throughout.

In the case of `NC(=O)c1ccc(N)cc1`, the Potency result in test [1], in test [2], in test [3], in [4], in test [5] and in test [9] was “inactive” throughout. Moreover, the Potency result in test [10], in test [13], in test [14] and in [15] was “inactive” each time. The result in test [6], in test [7] and in test [11] was inactive.

For `CC(C)(C)NCCNC(C)(C)C`, the Potency entry in test [1], in test [2], in test [4], in [5], in test [8] and in test [9] was “inactive” in each case. In addition, the Potency entry in [12], in test [13] and in test [14] was “inactive” throughout. For the same compound, the Potency in test [3] is 0.864 µM (active); in test [15], 35.6 µM (active). In addition, the compound was called inactive in [6] and in test [7].
